We go through 49 sequences from the supplement of paper PMC11417369.

Over roughly 25,000 sequences, “ln(normalized median fluorescence intensity)” has its median near 6.7; the highest 2% begin near 10. For the sample, the highest values were picked, then their nearest neighbours and some sequences at random.

In the test the test system is PfHDP1 homeodomain (GST-tagged). Kind of test: gcPBM binding intensity (ln(normalized median fluorescence intensity)); higher = stronger DNA binding. The procedure, abridged:
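The binding buffer was 1× PBS containing 1% milk, 0.2 mg/ml BSA, 0.5% salmon testes DNA and 0.03% Triton X-100. In it, GST-tagged P. falciparum DNA-binding domains expressed in E. coli were applied for 1 h to an Agilent 4 × 180k array of primer-extended double-stranded 36-bp intergenic genomic probes plus negative controls. Binding intensity, read with Alexa488 anti-GST antibody and a 488 nm scan, is the highest Masliner-normalised natural-log median intensity across replicate spots of either probe orientation.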
With “TTGTTTTTCTTTGAATGTACTTAATGATTTCCAATT [XGTACX_site2499]”, the “gcPBM binding intensity (ln)” value was determined as 6.44. For the sequence “TTTATATTTTATAAATTATTCATAAATATATTTGTA [TGCATGCA_negctrl_site175]”, the “gcPBM binding intensity (ln)” value turned out to be 6.34. For “ACGTTAGGCTTATTTGCACACTTGTATTATAATTTT [CACACA_site1317]”, the “gcPBM binding intensity (ln)” value amounted to 10.3. For the sequence “TGGAGGATAGTTCACAGTACCCAGTAACTCTACGGA [XGTACX_site4930]”, the “gcPBM binding intensity (ln)” value was 6.22. With “ATTTGCTCACAAGAAGCACACAAAAAAAGAAAAAAA [CACACA_site9338]” the figure was 7.34; with “CACATATACTTCTGTGCACACGAATATTTTTCTTCT [CACACA_site1408]”, 11.2; with “CAGGTGCACTATATTACACACGCTTCTTTTTTTTTA [CACACA_site2069]”, 11. For “TTGTACATCTTTTGCACACGTAATGTTATTAAAATA [CACACA_site4827]”, the “gcPBM binding intensity (ln)” value amounted to 10.7. Regarding “GTAATTTTTTTCTATACACACATATATATAATATAT [CACACA_site2655]”, the “gcPBM binding intensity (ln)” value is 7.08.

As for “AAATTATGAACATATTGTACATATATATATATATAT [XGTACX_site8269]”, the “gcPBM binding intensity (ln)” value came out at 9.41. As to “TGTTGTAAATTAAAGACATGCACGTGAGAAAATATA [TGCATGCA_site285]”, the “gcPBM binding intensity (ln)” value was 11.

On to “AAAATTAACCGTAACACACACACATATAAATATGTA [CACACA_site7791]”, for which the “gcPBM binding intensity (ln)” value was found to be 6.55.

With “CATATATATATATATACACACATATATATTTTCTTT [CACACA_site1457]”, the “gcPBM binding intensity (ln)” value was 7.04. With “AATAAAAAAAAATGCACACATATATATATATATATA [CACACA_site2421]” the figure was 9.87. For “TATATATTGATATGCACACCTATGTATTGATGTATA [CACACA_site1073]” the value was 10. For “AAAAGAAAAAAAAAAAAAAAAAAAATTAAAATATAA [CACACA_negctrl_site17]” the value was 5.65.

In the case of “TATTTTATAATAGGCACACATATAAAAATATATATA [CACACA_site4127]”, the “gcPBM binding intensity (ln)” value worked out at 6.57. For “ATATATAATTTTTACACACGCAATAAATATATATAT [CACACA_site4283]” the value was 7.7; for “TTTATGAAATGTTGCACACAAAAAACAACATGTTTT [CACACA_site1440]”, 9.63; for “TGAACTCATAGGAAAACACACATATGTGCAATATAT [CACACA_site6231]”, 11.3. For “TGTATGTATTTTCAATGTACATAAAAAAAAAAAAAA [XGTACX_site4397]” the value was 6.71. For “AAAATACATAAACACACACACACACCGATATATATA [CACACA_site9186]” the value was 7.14; for “TAATTATGCGGACACACACACACACCCAACTAAAAA [CACACA_site5427]”, 6.81. For the sequence “TTACACAAACAAATTATGGACACATAAGTAAAAGGA [CACACA_negctrl_site1622]”, the “gcPBM binding intensity (ln)” value was 6.97. As for “CACTTCATAAAAATTGCACACATATAATAATGTACA [CACACA_site8692]”, the “gcPBM binding intensity (ln)” value came out at 10.1. For the sequence “TATATATTTTCTTTTGCACACTGTTTTCCTTTTTTT [CACACA_site2739]”, the “gcPBM binding intensity (ln)” value was 10.2. Regarding “GTACACTAATTATGTGCACACAAATTAAAGGTCTAC [CACACA_site146]”, the “gcPBM binding intensity (ln)” value came to 11.

For the sequence “CGCACTAAAAAACACACACACACACCCATATATATA [CACACA_site4152]”, the “gcPBM binding intensity (ln)” value was 7.19. Turning to “TTATAAAAGAAAAAAAAAAAAAAAAAAAAAAAAAAA [CACACA_negctrl_site1006]”, the “gcPBM binding intensity (ln)” value stood at 6.11. For the sequence “GAGAAATGGGGACACACACACATATTATATATATAT [CACACA_site4943]”, the “gcPBM binding intensity (ln)” value amounted to 8.53. In the case of “TATATATATATATATACACACATATACATATTGTTT [CACACA_site3499]”, the “gcPBM binding intensity (ln)” value turned out to be 9.37.

As for “ATGCATACACTTATATGTACACATTTACATATTATT [XGTACX_site2841]”, the “gcPBM binding intensity (ln)” value was 6.93.

Turning to “TTGTATTCATAACAACGTACATATTTTGTAACTAAA [XGTACX_site4029]”, the “gcPBM binding intensity (ln)” value is 6.26. For GAAAAGCAGATAAATGTGCACATATATGTTTGTATA, the “gcPBM binding intensity (ln)” value came to 10.8. With “ATAAAAATATAAACATGTACATAAAAATCTATATAT [XGTACX_site405]” the figure was 6.72; with “AAATTAATACATTATTGTACTTTTCATGTGCAGAAA [XGTACX_site8284]”, 8.11; with “ATAATATATATATATGCATGTACATATTTATCTTTA [TGCATGCA_site32]”, 6.74. With “TTATTTGAACAATATGCACACATTTTATTTATTTTA [CACACA_site3420]”, the “gcPBM binding intensity (ln)” value was determined as 10.1. Regarding “ATTTAAGATTTAATCACACACATATATATTATATAC [CACACA_site2907]”, the “gcPBM binding intensity (ln)” value was determined as 6.55. With “TATATTCATAATATTACACACGTTCATTTATTTTAA [CACACA_site2031]” the figure was 6.67; with “ATTAGTATATTTCTCTGTACTTACATTAAAATATAA [XGTACX_site2217]”, 6.41. With “TATATATATATATTCACACATAAATATATGCACCCA [CACACA_site4263]” the figure was 11; with “AAAATTTAATATAATGCACACATAAAAAAAAAAAAT [CACACA_site8425]”, 10.4. Turning to “CATGCTACATCTTATTGTACTTATCTAATGTTAGTA [XGTACX_site1863]”, the “gcPBM binding intensity (ln)” value worked out at 6.75.

Consider “TAAATAATAATAAATGTGCACAGGTATTAACAAAAA [GTGCAC_site9988]”, for which the “gcPBM binding intensity (ln)” value amounted to 10.6. With ACCAATAAATATTTGGTGCATACATATATATATATA the figure was 10.5. In the case of “TTTTTTTTTTTTTTGTGTACATATAATGCACATTAT [XGTACX_site6505]”, the “gcPBM binding intensity (ln)” value was 10.1. For “AAAATCATTCCAAAGACATGCATTTTGCAAATAAAA [TGCATGCA_site461]”, the “gcPBM binding intensity (ln)” value was found to be 9.22.

Regarding “AAAAAATAATAAATCACACATATTATATATATATAT [CACACA_site5838]”, the “gcPBM binding intensity (ln)” value is 8.94.
